Most compounds without a hit are left out; they make up all but 3.5% or so of the library.
Pf apPOL inh = Pf-apPOL DNA polymerase inhibition; Recombinant Pf-apPOL, molecular beacon fluorescence, 1.5 h; inhibition, % at 10 µM; 210,000 tested, 0.25% active; AID 1794808
mHTT CaM bind = inhibitors of human mutant huntingtin-calmodulin interaction | 190,000 tested, 3.6% active | P42858 | AID 1671202 | inhibition, % at 15 µM | AlphaScreen His-mHTT/GST-CaM binding, luminescence;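 further: 0% = both proteins with DMSO and 100% = one protein alone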
Target sequence (P42858 whole entry, looked up, stated change not applied): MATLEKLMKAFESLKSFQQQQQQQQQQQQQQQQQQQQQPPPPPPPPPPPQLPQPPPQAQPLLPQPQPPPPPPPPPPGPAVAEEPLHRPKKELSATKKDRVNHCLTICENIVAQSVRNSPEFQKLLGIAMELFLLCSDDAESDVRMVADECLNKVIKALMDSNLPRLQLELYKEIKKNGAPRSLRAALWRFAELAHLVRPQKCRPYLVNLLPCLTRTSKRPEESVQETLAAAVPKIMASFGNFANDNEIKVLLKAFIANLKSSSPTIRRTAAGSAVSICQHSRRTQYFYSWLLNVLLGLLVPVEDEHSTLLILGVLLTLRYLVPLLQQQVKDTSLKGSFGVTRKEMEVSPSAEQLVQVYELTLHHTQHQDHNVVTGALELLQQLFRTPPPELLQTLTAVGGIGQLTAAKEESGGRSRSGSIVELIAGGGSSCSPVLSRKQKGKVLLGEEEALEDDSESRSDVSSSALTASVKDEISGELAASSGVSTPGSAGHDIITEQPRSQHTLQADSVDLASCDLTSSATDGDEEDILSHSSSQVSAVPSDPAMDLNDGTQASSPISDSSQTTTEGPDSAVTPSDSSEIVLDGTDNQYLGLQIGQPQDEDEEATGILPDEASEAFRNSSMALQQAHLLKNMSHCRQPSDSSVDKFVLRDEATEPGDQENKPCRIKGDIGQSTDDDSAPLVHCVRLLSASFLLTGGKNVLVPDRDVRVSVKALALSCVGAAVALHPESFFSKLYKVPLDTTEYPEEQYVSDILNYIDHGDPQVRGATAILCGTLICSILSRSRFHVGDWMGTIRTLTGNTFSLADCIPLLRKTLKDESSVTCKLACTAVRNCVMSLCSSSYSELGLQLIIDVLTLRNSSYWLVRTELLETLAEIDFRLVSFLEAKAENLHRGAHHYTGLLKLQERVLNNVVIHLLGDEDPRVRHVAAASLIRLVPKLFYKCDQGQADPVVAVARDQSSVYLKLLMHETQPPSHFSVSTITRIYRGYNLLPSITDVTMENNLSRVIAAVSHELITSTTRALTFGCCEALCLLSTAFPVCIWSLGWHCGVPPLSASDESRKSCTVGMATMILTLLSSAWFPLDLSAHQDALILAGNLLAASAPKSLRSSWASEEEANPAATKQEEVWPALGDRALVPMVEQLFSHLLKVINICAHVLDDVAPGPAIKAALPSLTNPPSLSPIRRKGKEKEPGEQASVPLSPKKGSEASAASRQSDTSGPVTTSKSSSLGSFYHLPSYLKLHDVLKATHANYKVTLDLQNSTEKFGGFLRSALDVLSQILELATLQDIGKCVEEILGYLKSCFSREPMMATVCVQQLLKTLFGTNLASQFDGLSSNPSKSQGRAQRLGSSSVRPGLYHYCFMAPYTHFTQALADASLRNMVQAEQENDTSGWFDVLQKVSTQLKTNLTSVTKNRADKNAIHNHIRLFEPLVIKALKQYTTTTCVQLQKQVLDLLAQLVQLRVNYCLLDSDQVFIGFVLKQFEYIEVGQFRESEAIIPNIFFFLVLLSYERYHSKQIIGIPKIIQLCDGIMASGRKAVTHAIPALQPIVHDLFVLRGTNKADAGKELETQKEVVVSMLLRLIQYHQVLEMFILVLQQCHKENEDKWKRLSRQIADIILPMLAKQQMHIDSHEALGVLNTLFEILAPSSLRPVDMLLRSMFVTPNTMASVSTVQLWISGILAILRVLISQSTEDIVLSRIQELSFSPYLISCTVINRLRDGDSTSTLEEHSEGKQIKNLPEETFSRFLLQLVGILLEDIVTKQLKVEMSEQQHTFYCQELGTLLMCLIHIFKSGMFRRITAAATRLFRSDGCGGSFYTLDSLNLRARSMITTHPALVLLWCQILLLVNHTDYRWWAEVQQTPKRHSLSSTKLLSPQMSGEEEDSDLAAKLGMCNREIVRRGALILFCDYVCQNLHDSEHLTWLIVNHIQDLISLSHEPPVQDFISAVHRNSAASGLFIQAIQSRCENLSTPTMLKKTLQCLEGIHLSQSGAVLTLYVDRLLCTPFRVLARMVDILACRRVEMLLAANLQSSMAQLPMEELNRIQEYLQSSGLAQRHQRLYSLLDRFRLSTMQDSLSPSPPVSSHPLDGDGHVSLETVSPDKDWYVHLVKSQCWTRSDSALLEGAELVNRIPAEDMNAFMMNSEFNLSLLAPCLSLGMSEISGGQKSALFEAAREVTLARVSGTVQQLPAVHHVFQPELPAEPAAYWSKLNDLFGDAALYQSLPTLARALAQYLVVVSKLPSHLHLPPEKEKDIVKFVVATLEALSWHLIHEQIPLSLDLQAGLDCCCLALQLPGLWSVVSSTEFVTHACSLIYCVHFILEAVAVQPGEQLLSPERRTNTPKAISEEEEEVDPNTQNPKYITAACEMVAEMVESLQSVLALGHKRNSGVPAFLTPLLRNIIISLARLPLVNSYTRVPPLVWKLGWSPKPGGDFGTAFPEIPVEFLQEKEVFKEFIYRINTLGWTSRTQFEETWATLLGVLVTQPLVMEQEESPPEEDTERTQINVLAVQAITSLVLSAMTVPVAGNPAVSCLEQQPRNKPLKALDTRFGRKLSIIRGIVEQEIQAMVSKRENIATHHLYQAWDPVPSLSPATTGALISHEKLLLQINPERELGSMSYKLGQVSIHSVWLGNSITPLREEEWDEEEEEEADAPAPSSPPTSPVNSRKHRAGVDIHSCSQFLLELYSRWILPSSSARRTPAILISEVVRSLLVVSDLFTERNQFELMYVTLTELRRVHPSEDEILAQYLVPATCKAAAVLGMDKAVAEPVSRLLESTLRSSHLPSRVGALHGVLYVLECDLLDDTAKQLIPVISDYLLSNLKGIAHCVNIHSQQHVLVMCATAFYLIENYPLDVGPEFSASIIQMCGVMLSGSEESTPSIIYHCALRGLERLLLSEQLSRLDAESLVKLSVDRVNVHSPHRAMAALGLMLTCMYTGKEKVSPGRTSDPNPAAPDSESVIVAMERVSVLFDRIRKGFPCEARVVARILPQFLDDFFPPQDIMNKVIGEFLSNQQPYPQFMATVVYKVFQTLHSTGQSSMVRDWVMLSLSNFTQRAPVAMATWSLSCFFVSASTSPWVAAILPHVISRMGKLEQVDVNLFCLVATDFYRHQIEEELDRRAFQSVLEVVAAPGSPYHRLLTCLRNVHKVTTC
* = called active by the depositor; nt = no result shown. No stated cut-off is given here; in the data, active means inhibition above about 50%; inactive means the rest.

SMILES | Pf apPOL inh | mHTT CaM bind
C=CCNC(=O)COc1ccc(Cl)cc1 | 4 | -14
Cc1ccc(C(=O)NCC(=O)N2CCCc3ccccc32)cc1 | -1 | -11
COc1ccc(CCNC(=O)NCC(C)(O)c2cccs2)cc1 (configuration not stated) | -5 | -11
Cc1nc(C)n2ccn(CCOc3ccc(F)cc3)c(=O)c12 | 2 | 7
Cc1ccc(-c2cc([C@H]3[C@@H]4C=CCC[C@@]4(C)C(=O)N3Cc3ccccc3)ccc2F)cc1 | -1 | 18
COc1ccc(CCNC(=O)COc2ccc(C)cc2Br)cc1OC | 0 | 3
O=C(CCCOc1ccccc1)Nc1cccc(F)c1 | -5 | -11
COc1cccc(-c2nc(C=Nc3ccc(C)cc3C)c(O)o2)c1 | 0 | 3
Cc1cc(C)cc(N2C(=O)CSC23C(=O)Nc2ccc(Br)cc23)c1 (configuration not stated) | -10 | 56*
Cc1nc(C)c(-c2nnc(NC(=O)c3ccc(S(=O)(=O)N4CCOCC4)cc3)o2)s1 | 7 | 2
O=C1CC(c2ccc(Cl)cc2)CC2=C1C(c1cccc([N+](=O)[O-])c1)Nc1ccccc1N2 (configuration not stated) | -4 | 62*
OC(COCC1CC2CCC1C2)CN1CCN(C(c2ccccc2)c2ccccc2)CC1 (configuration not stated) | 2 | 62*
COc1ccccc1Nc1nc(-c2ccc(OC)c(OC)c2)cs1 | -2 | 41
CNC1C(O)C(NC)C2OC3(O)C(=O)CC(C)OC3OC2C1O (configuration not stated) | 83* | nt
O=c1c(-c2ccc(Br)cc2)coc2cc(O)cc(O)c12 | 33 | 52*
Cc1ccc(NC(=O)N2CCCC(CCC(=O)NCc3ccccc3C)C2)cc1 (configuration not stated) | -3 | 3
O=[N+]([O-])c1ccccc1CNc1ccc(F)c(F)c1 | -3 | 24
Cc1cccc(-c2cc3n(n2)CCCN(C(=O)c2cccc(C#N)c2)C3)c1 | -4 | 27
C=CCn1cnc2c1c(=O)n(C(C)C)c(=O)n2-c1cccc(Cl)c1 | -1 | -4
COc1ccc(NC(=O)N2CCC3(C2)C(=O)N(C)c2ccccc23)cc1OC (configuration not stated) | -6 | 5
COc1ccc(OC)c(NC(=O)c2c(NCc3ccncc3)sc3c2CCC(C)C3)c1 (configuration not stated) | -18 | 72*
CCCCC1(C)OC(=O)C(=Cc2ccc(Br)o2)C(=O)O1 (configuration not stated) | 1 | 6
CCOc1ccc(N2C(=O)CSC2c2cccc([N+](=O)[O-])c2)cc1 (configuration not stated) | 4 | 5
O=C(c1cc(F)ccc1F)N1CCC(CCOCc2ccc(F)cc2)CC1 | -8 | -21
Cn1ccc2c(N3CCCC3)cc3c(c21)C1CCC3O1 (configuration not stated) | -3 | 39
SMILES | Pf apPOL inh | mHTT CaM bind
COc1ccc(-c2nc3cc(C)ccc3o2)cc1N | 6 | 34
CCOc1cc(O)c(-c2n[nH]c(C)c2-c2ccc(F)cc2)cc1CC | -4 | 47
O=C(NCC1(c2cccs2)CC1)c1ccc(F)c(F)c1 | -8 | -28
CCOC(=O)C(C#N)=NNc1cc(-c2ccccc2)[nH]n1 | 3 | nt
Cc1ccc(Nc2nc(-c3ccccn3)cs2)cc1 | -4 | 93*
CC1=NN(C(=O)c2cccc([N+](=O)[O-])c2)C(O)(c2ccc(Cl)cc2)C1 (configuration not stated) | 1 | 59*
CN(C)c1ccc(/C=C2\C(=O)c3ccc(C(=O)O)cc3C2=O)cc1 | -8 | 43
Cc1ccc(C2CC(c3ccco3)=Nc3ccccc3S2)cc1 (configuration not stated) | 0 | 64*
O=C(c1ccccc1)N1CCCC(c2ccnc(Nc3cccc(F)c3)n2)C1 (configuration not stated) | -4 | 72*
COc1ccc(Br)cc1/C=C1\C(=O)Nc2ccc(Br)cc21 | -37 | 5
O=C(Nc1ncc(S(=O)(=O)c2ccc([N+](=O)[O-])cc2)s1)c1cc(Cl)sc1Cl | 5 | 15
O=C(Nc1ccccc1F)N1CCC2(CC1)Nc1ccccc1-n1cccc12 | -3 | 50*
Cn1c(SCC(=O)N2CCOCC2)nnc1-c1ccc(C(C)(C)C)cc1 | -8 | -2
COc1ccc(-c2cnnn2-c2ccc(NC(=O)c3cccc(OC)c3)cc2)cc1 | -2 | 13
O=C(Nc1nc(-c2ccccn2)cs1)c1ccc(N2C(=O)CCC2=O)cc1 | -6 | 100*
CC(C)CNC(=O)N1CC(C(=O)N2CCCC2)C2(CCOCC2)C1 (configuration not stated) | -5 | -1
Cc1cc2oc(=O)cc(-c3cc4ccccc4o3)c2cc1O | 3 | 6
COC(=O)c1cnc2nc(C)ccc2c1Nc1ccc(C)cc1Cl | 8 | 47
c1cc(-c2n[nH]c(C3CCCN(Cc4ccc5cc[nH]c5c4)C3)n2)ccn1 (configuration not stated) | 3 | 53*
CC(=O)Oc1ccc(C(=O)Nc2cc(Cl)ccc2OC(C)=O)cc1 | -1 | 69*
CC1=NOC(=O)/C1=C/c1ccc(-c2ccccc2)o1 | 3 | 27
O=C(Nc1nc2ccccc2n1CCN1CCCCC1)c1ccccc1 | -3 | 34

Screening data: PubChem, University of Kansas High Throughput Screening Laboratory
